PubChem BioAssay (Tox21)
Values joined by “and” are separate entries in the source; they are usually repeats but may differ in a detail not shown here. Equal values may be shown once. Results filed as inconclusive are left out. Active and inactive are the calls of the source. The call rests on the fitted dose curve; in most records, active means well fitted cell-killing curve with a large enough effect in the repeat runs (not every such curve was filed as active); inconclusive means weak or mixed curves, or effect the other way; inactive means no such curve, though single readings can be large or run the other way.

assay: qHTS assay to identify small molecule antagonists of the estrogen related receptor signaling pathway with the pleiotropic PPARgamma coactivator (PGC) from Tox21 10K library - cell viability counter screen (AID 1224840); settings: PGC/ERR reporter cells viability, CellTiter-Fluor, 17.5 h; series mostly up to 92.4 µM; viability change, negative = cytotoxic: at the top concentration; further: nearly all actives have a fitted effect of over 40% in size
Description: National Center for Advancing Translational Sciences [NCATS]
NIH Chemical Genomics Center [NCGC]
U.S. Environmental Protection Agency [EPA]
National Institutes of Environmental Health Sciences [NIEHS]
National Toxicology Program [NTP]
U.S. Food and Drug Administration [FDA]
Estrogen related receptors (ERRs), the first orphan nuclear receptors discovered, play an important role in the control of cellular energy metabolism. ERRs are required for high-energy production in response to the environmental challenges. The pleiotropic PPARgamma coactivator (PGC) is a major partner of ERR and a key regulator in energy homeostasis. Together they have been implicated in the etiology of metabolic disorders such as Type 2 diabetes and metabolic syndrome. ERR-alpha was also identified as an adverse marker for breast cancer progression; ERR-alpha-positive tumors have a poor prognosis. To screen and to identify environmental compounds that perturb the ERR and PGC/ERR signaling pathways could provide valuable information for potential therapeutic or preventive measures in the treatment of metabolic disease. To differentiate true PGC/ERR antagonists or agonist from cytotoxic substances, the assay is multiplexed with cell viability assay.
Tox21 Assay Protocol Summary:
The PGC/ERR cells were dispensed at 2,000 cells/5 ul/well in 1536-well white plates using a Multidrop dispenser. After the assay plates were incubated at a 37 C/5% CO2 incubator for 6 hours, 23 nL of compounds dissolved in DMSO, positive and negative controls or DMSO only was transferred to the assay plate by a pin tool. The plates were incubated at 37 C for 17.5 hours. 1 ul/well of CellTiter-Fluor reagent was added into the assay plates using a Flying Reagent Dispenser. After 30-minute incubation at 37 C/5% CO2, the fluorescence intensity in the plates was measured using a ViewLux plate reader.
On the % scale 0 is the no-effect control and ±100 the full control effect; potency means the concentration at half of the fitted maximal effect.

| SMILES | Potency | viability change, negative = cytotoxic |
| --- | --- | --- |
| O=C(O)/C=C\C(=O)O | inactive | – |
| C[N+]1(C)[C@@H]2CC(OC(=O)[C@H](CO)c3ccccc3)C[C@H]1[C@@H]1O[C@@H]12 (stereo partly drawn) | – | -2.24% [at 42.5 µM] (inactive) |
| Cc1cc(C)c(C(=O)P(=O)(c2ccccc2)c2ccccc2)c(C)c1 | – | -17.7% (inactive) |
| O=C(Nc1ccccc1-c1ccc(Cl)cc1)c1cccnc1Cl | – | -7.92% (inactive) |
| Clc1ccccc1-c1ccccc1Cl | – | 0.183% (inactive) |
| O=C1C(I)=CC(=C(c2cc(I)c(O)c(I)c2)c2ccccc2C(=O)O)C=C1I | – | -6.36% [at 42.5 µM] (inactive) |
| CNC(=O)Oc1cc(C)c(SC)c(C)c1 | – | -1.73% (inactive) |
| Oc1c(I)cc(I)cc1I | – | 1.15% (inactive) |
| O=S(=O)(C(Cl)(Cl)Cl)C(Cl)(Cl)Cl | 48.6 µM (active) | – |
| CCn1cc(C(=O)O)c(=O)c2ccc(C)nc21 | inactive | – |
| ClC(Cl)=C(c1ccc(Cl)cc1)c1ccccc1Cl | – | 9.03% (inactive) |
| O=[N+]([O-])c1c(Cl)c(Cl)cc(Cl)c1Cl | – | 5.23% (inactive) |
| CCN(CC)C(=O)Cl | – | -0.393% (inactive) |
| CCC1C(=O)OCC1Cc1cncn1C (stereo not drawn) | – | 2.26% [at 42.5 µM] (inactive) |
| CN1CSC(=S)N(C)C1 | 5.42 µM (active) and 6.09 µM (active) | – |
| O=C(O)/C=C/C(=O)O | inactive | – |
| COc1ccc(C(c2ccc(OC)cc2)C(Cl)(Cl)Cl)cc1 | – | 2.83% (inactive) |
| Cc1ccc(N(SC(F)(Cl)Cl)S(=O)(=O)N(C)C)cc1 | 24.3 µM (active) | – |
| Cc1ccc2nc3sc(=O)sc3nc2c1 | – | -9.2% [at 19 µM] (inactive) |
| Nc1ccc([N+](=O)[O-])cc1 | 30.6 µM (active) | – |
| CC(N)C(=O)OC(C)(C)Cc1ccc(Cl)cc1 (stereo not drawn) | – | 9.63% [at 42.5 µM] (inactive) |
| COc1cc(OC)c(OC)cc1C=O | – | 3.73% (inactive) |
| CO/C=C(/C(=O)OC)c1ccccc1Oc1cc(Oc2ccccc2C#N)ncn1 | 36.7 µM (active) | – |
